Screening data from PubChem BioAssay.
TCR activator = activates T cell receptor signaling; 330,000 tested, under 10 active; primary human leukocytes, anti-CD3, IL-2 HTRF, 48 h; Potency, µM (doses to about 9.22 µM), without a hit: at the highest dose activation of IL-2 secretion, usual class: activators; note: % of control where 0% means no effect
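Primary human leukocytes receive a-CD3 beads and test compound and are incubated 48 hr. Secreted IL-2 is then assayed by HTRF, measuring 665nm acceptor emission after 320nm excitation of the europium donor.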
BRCA1 expr up = increases BRCA1 expression. MCF7-BRCA1-FFLuc reporter, luminescence, 48 h; response scale: scaled: vehicle 0%, 10 µM genistein 100%. Potency, µM (series often up to 46.1 µM), inactives show at the top dose activation, actives largely listed as activators. actives 1.1% (n = 380,000). AID 624202; note: potency is the fitted concentration of half-maximal effect; nearly all actives have a fitted effect of over 80% in size
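Activators of BRCA1 expression were detected as increased firefly luciferase luminescence in engineered MCF7 cells after 48 h compound incubation. Signals were scaled to genistein 10 microM as full activation.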
PTHR1 agonist = agonists of human PTHR1 parathyroid hormone receptor | actives 0.075% (n = 410,000) | AID 743266 | Potency, µM (series often up to 115 µM), for the others: top-dose activation, hits mostly activators | Q03431 | HEK293 GP2 PTHR1 cells, GloSensor cAMP luminescence, 1 h; note: potency is the fitted concentration of half-maximal effect; nearly all actives have a fitted effect of over 55% in size
Target sequence (Q03431 whole entry, looked up): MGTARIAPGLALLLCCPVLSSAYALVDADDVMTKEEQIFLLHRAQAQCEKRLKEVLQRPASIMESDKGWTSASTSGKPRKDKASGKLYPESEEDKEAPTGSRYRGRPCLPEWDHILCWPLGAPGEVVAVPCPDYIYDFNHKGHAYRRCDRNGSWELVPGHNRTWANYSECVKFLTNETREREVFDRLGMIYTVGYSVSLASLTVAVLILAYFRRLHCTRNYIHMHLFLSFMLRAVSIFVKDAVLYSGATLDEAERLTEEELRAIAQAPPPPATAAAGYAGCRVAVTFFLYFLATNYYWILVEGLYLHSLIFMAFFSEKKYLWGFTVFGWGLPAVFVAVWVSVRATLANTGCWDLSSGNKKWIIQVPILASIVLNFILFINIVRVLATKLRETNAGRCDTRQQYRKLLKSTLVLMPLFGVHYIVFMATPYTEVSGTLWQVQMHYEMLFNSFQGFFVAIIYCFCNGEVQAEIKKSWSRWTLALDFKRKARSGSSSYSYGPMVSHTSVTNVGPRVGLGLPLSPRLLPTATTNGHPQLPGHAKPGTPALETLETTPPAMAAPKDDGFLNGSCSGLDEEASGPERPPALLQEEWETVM
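HEK-293-derived GP2 cells expressing PTHR1 and a GloSensor cAMP reporter, 3,000/well, plated overnight, given luciferin plus IBMX (each 0.5 mM as added) for 1 h at 37 °C, then compound for 1 h at 37 °C. Luminescence was read after 15 min at room temperature.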
Mito fusion act = mitochondrial division inhibition or fusion activation. S. cerevisiae fusion-defective mutant growth rescue, CellTiterGlo 48 h. Potency, µM (highest dose often 46.1 µM), without a hit: at the highest dose growth rescue (activation), hits mostly activators. actives 0.23% (n = 320,000). AID 485298; note: potency is the fitted concentration of half-maximal effect; % of control where 0% means no effect; nearly all actives have a fitted effect of over 45% in size
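Temperature-sensitive fusion-defective S. cerevisiae (e.g. fzo1-1, mgm1-5) were grown with compound in YPEG medium (3% ethanol, 3% glycerol) for 48 hours at 37C. Growth rescue was measured as viability by CellTiterGlo luminescence after 10 minutes at ambient.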
Chronic BCR inh = chronic active BCR signaling inhibition; ABC-DLBCL IkBa-CBG/CBR reporter, luminescence ratio, 4 h; Potency, µM (top dose mostly 46.1 µM), without a hit: top-dose activity change, negative = inhibition, usual class: inhibitors; actives 0.05% (n = 340,000); active = well fitted inhibition curve with a large enough effect in the signal ratio, with a control signal flat, not every such curve was filed as active; inconclusive = small, poorly fitted or top-dose-only effect, or effect the other way, or a change in a side signal; the % refers to the signal ratio;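 note: potency is the fitted concentration of half-maximal effect; plate controls were basal doxycycline-induced cells for no effect and cells given 10 µM MG132 for full effect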
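Doxycycline induced both beetle luciferases in TMD8 lymphoma cells; IKK-driven degradation limits the IkappaBalpha-fused green signal, while red luminescence normalises for cell number and nonspecific effects. Compounds tested up to 46 uM, 4 hrs.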
IL2 activator = activates IL-2 in a cell-based reporter assay; IL-2 activation reporter assay, cell-based qHTS; stimulated with anti-CD3/CD4/CD28 beads; in transgenic mouse T cells; activation, % (series mostly up to about 46 µM); actives 0.065% (n = 360,000); in the data active = activation above about 50%; inconclusive = mostly about 30% to 49%; note: 0% is about no effect
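Quantitative HTS in unstimulated transgenic mouse T cells, with memory T cells as non-tolerant control and PMA/ionomycin as tolerance-bypass control. Compound pretreatment lasted 60 minutes before 18 h bead stimulation; EGFP/DsRed fluorescence read.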
Active calls of the source: *; i = inactive; ? = inconclusive; nt = no result given; ! = not confirmed by another sample; [ ] = remark or other dose. Compounds with a hit are over-represented: about 1.3% of the library has one in this group of screens. Unless noted, calls come from the whole dose curve; as a rule, active = well fitted curve in the direction sought with a large enough effect; inconclusive = small, poorly fitted or top-dose-only effect, or another doubt; inactive = no such curve, though single readings can be large; an effect the other way counts as inactive or inconclusive.

SMILES	TCR activator	BRCA1 expr up	PTHR1 agonist	Mito fusion act	Chronic BCR inh	IL2 activator
CCCCOc1ccc(NC(=O)CSc2ccc(C(=O)O)cn2)cc1	nt	nt	-7.6%	nt	nt	nt
COc1ccccc1Nc1nc2ccccc2n1C	-4.8%[46.1 µM]	4.47µM*	-42.8%	-1.5%	3.4%	-0.7
Cc1ccccc1N=C(NOCc1ccccc1)c1nonc1N	-2.0%[46.1 µM]	-34.0%	i	22.4µM*	?	-2.0
Fc1ccc(C[n+]2csc3ccccc32)cc1	-3.3%	-1.3%	i	1.9%	3.1%	-0.7
CCC(C)c1ccc(NC(=O)C2CC3CCC2C3)cc1 (stereo not drawn)	3.3%	7.08µM*	-10.2%	nt	nt	-0.3
c1ccc(CCNc2ncnc3ccccc23)cc1	-4.3%	2µM*	-92.2%	-1.8%	?	-0.9
O=C(CSc1ccc2nc(-c3ccccc3)cn2n1)Nc1ccccc1	nt	-17.2%	-18.8%	nt	16.0%	nt
C(=NOCc1ccccc1)c1ccccn1	nt	10µM*	-51.4%	nt	nt	4.7
CNc1c(Br)cc(C(O)C2=CCc3ccccc32)cc1Br (stereo not drawn)	nt	-65.2%	nt	nt	nt	nt
CC(=O)Nc1ccc(S(=O)(=O)Nc2ccc3c(c2)C(=O)OC3)cc1	nt	nt	nt	25.7%	0.0%	nt
COc1ccc(/C(N)=N/OC(=O)CC2CCCCC2)cc1	nt	?	-12.7%	1.1%	?	-0.2
COc1ccccc1C(=O)N/C(=C\c1ccccc1)C(=O)NCc1ccco1	5.2%	-0.2%	i	4.3%	0.1%	-3.1
CCN1C(=O)C(=CC=CN(C)c2ccccc2)SC1=S	nt	2.51µM*	-1.5%	nt	nt	4.0
COc1cccc(NC(=O)CN(C)C(C)C(=O)NC(=O)NC2CCCCC2)c1 (stereo not drawn)	-0.2%	-1.2%	-13.7%	-3.0%	?	0.9
C=CCNc1nc(Nc2ccccc2F)nc(OCC)n1	-5.8%	10µM*	i	12.6%	?	-0.9
CC(=O)c1sc(NC(=O)c2ccc(F)cc2)nc1-c1ccccc1	1.4%	?	-23.8%	-6.5%	6.6%	1.1
COc1cc2c(cc1NC(=O)CN(C)Cc1ccc(OC)c(OC)c1)oc1ccccc12	-5.8%[46.1 µM]	-53.0%	-65.5%	14.1µM*	?	-0.7
CC(C)(C)C(=O)Nc1nc2c(s1)CN(Cc1ccccc1)CC2	5.8%	8.91µM*	-3.6%	-2.2%	0.6%	0.8
O=C(O)c1ccc(N=Nc2c(O)[nH]c3cc(Cl)ccc23)cc1	5.2%	5.2%	-29.5%	?	?	0.0
Nc1nc(COc2ccc3ccccc3c2)cs1	-1.7%	6.31µM*	-20.5%[57.5 µM]	-4.2%	nt	-1.6
Cc1cn([C@H](C(=O)NCCCCCCCCCCC(=O)N2CCN(C(=O)OC(C)(C)C)CC2)[C@@H](C)O)nn1	-2.1%	-38.3%	-47.7%	-4.2%	-13.0%	0.2
CN1CCN(CCCOc2ccc(-c3ccccc3)cc2)CC1	-23.9%	?	-23.3%	-13.2%	-1.0%	-0.1
CC1SCC(NC(=O)c2ccc(Cl)cc2)CS1 (stereo not drawn)	1.3%	11.2µM*	-1.9%	-3.7%	?	0.9
COc1ccc(NC(C)(C)c2nnnn2-c2c(C)cccc2C)cc1	-0.3%	-29.2%	-36.9%	13.8%	-1.5%	-1.8
COc1ccc(C(=O)Cc2cc3cccc(OC)c3oc2=O)cc1	7.7%	15.8µM*	-28.2%	3.6%	?	-0.1
SMILES	TCR activator	BRCA1 expr up	PTHR1 agonist	Mito fusion act	Chronic BCR inh	IL2 activator
O=C(CSc1ccc(-c2cccs2)nn1)c1cccs1	1.8%	11.2µM*	-9.6%	1.7%	?	-1.3
CC(C)c1nnc(NC(=O)COc2ccccc2[N+](=O)[O-])s1	-3.4%	10µM*	i	2.2%	-10.8%	0.9
O=C1CC(c2ccco2)Cc2[nH]c(=O)c(C(=O)Nc3ccccc3)cc21 (stereo not drawn)	nt	-8.1%	nt	nt	nt	nt
O=C(Nc1ccc2oc(-c3cccc4ccccc34)nc2c1)c1ncn[nH]1	-1.8%	2.24µM*	-50.5%[57.5 µM]	9.6%	-18.4%	0.3
CC(=O)NS(=O)(=O)c1ccc(N=NN2CCCCC2)cc1	4.8%[46.1 µM]	19.9%	-5.8%	-1.9%	5.1%	-2.5
CCC(=O)c1ccc(-c2ccccc2)cc1	1.2%[46.1 µM]	12.6µM*	i	-1.5%	?	7.8
COc1cc(Nc2c3c(nc4ccccc24)CCC3)cc(OC)c1OC	-6.2%	-72.2%	i	-15.9%	20µM*	-4.5
CCOc1ccc(C(=S)NC2CCCCC2)cc1	0.0%	10µM*	-28.7%	-2.4%	?	-0.1
Cc1ccc2nc(-c3ccc(N4C(=N)SC5CS(=O)(=O)CC54)cc3)sc2c1 (stereo not drawn)	-8.1%[46.1 µM]	8.91µM*	i	-0.4%	15.4%	1.4
N/C(CS(=O)(=O)c1ccccn1)=N\OC(=O)c1ccccc1Cl	4.5%	2.51µM*	i	2.8%	1.2%	-2.3
Cc1ccc(-c2csc(NC(=O)c3cccc(S(=O)(=O)N4CCN(C)CC4)c3)n2)cc1	5.6%	-60.2%	-13.9%[57.5 µM]	-3.0%	3.5%	-1.1
COc1ccc2cc(C[C@@H]3CC[C@@H](CO)O3)ccc2c1	2.1%[46.1 µM]	2.82µM*	-24.9%	nt	?	-0.7
O=C(c1ccc(COc2ccc(Cl)cc2)cc1)N1CCCCC1	15.7%	3.16µM*	i	3.3%	-11.1%	2.5
O=C(/C=C/c1c(Cl)cccc1Cl)N1CCOCC1	nt	44.1%	i	5.2%	?	1.0
CNC(=O)c1c(Br)cnn1-c1ccc(C)cc1	0.2%	?	i	2.8%	?	-0.5
COc1cccc(NC(=O)CSc2nnc3ccc(-c4ccncc4)nn23)c1	-18.6%	-1.9%	-15.2%	7.4%	-5.9%	-4.3
Cc1csc(N=Nc2ccc(N(C)C)cc2)[n+]1[O-]	nt	?	-33.1%	nt	nt	-0.9
Cc1ccc(OCC(=O)N2CCc3ccccc3C2)c(C)c1	-1.1%	2.0%	-27.4%	-3.4%	-3.1%	-0.8
CC(=O)Nc1ccc(NC(=S)NC(=O)c2oc3ccccc3c2C)cc1	-4.3%[46.1 µM]	26.0%	-1.1%	-0.4%	3.8%	2.0
CC(C)CSc1nsc(N)n1	0.3%	12.6µM*	-4.3%[57.5 µM]	6.3%	0.5%	-2.1
CCOc1ccc(-c2ccc(SCC)nn2)cc1	-5.9%	56.9%	-31.9%	10.3%	2.2%	-2.6
COc1ccc(CNC(NC(=O)c2ccccc2)(C(F)(F)F)C(F)(F)F)cc1	-5.2%[46.1 µM]	-16.4%	-21.0%	?	4.0%	-3.0
COc1cc(-c2nc(-c3ccccn3)no2)cc(OC)c1OC	4.9%	7.94µM*	i	-3.7%	?	0.8
